# Measured values published in PubChem BioAssay AID1031 (Columbia University Molecular Screening Center, 2008).
# This is one part of the list. Values without a mark were called inactive. No rule for the calls is given here.
# Target: Tyrosine-protein phosphatase non-receptor type 22 (Homo sapiens) (UniProt Q9Y2R2)
# Test: retest of PTPN22 activators, confirmation, biochemical, DiFMUP fluorescence, single concentration (AID 1031)
# Details: Recombinant LYP, at 2 µM, hits give high values, zero set by plate's median compound well
# Tyrosine-protein phosphatase non-receptor type 22 (Homo sapiens), sequence (Q9Y2R2 whole entry, looked up): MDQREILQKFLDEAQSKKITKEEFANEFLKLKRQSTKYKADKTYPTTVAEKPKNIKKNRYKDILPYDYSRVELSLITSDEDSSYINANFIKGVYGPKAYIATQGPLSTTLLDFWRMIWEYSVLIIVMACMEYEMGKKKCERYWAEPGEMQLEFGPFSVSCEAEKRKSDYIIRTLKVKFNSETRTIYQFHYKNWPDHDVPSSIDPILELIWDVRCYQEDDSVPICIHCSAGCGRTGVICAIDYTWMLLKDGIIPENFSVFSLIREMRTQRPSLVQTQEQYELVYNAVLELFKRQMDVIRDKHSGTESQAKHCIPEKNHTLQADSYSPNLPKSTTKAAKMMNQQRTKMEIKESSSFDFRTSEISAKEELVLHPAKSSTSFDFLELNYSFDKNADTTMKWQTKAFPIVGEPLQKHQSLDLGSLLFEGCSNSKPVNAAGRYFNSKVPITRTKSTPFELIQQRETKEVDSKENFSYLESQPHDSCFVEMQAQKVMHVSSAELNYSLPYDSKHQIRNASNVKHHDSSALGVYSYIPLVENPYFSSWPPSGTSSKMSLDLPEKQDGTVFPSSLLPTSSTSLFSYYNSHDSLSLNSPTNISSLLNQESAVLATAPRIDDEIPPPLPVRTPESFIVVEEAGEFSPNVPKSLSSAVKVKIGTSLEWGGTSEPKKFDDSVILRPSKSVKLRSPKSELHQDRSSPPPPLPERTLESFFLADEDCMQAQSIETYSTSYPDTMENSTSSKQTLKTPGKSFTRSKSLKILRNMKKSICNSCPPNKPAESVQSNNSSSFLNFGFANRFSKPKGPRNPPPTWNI
row,SMILES,activation [%]
1,N#CCCn1ncc2ccccc21,5.5
2,Cc1ccccc1NC(=O)c1cc(S(=O)(=O)N2CCOCC2)cs1,-3.6
